Only some compounds are listed: those with a hit (about 5.7% of all), similar ones and a draw of the others.
HP1b chromo inh = HP1-beta chromodomain-methylated histone interaction inhibition; AID 540317; 390,000 tested, 0.56% active; AlphaScreen HP1-beta / biotin-H3K9me3 peptide binding; P83916; Potency, µM (doses to about 114 µM), inactives show at the top dose activity change, negative = inhibition, most hits filed as inhibitors; further: potency means the concentration at half of the fitted maximal effect; nearly all actives have a fitted effect of over 70% in size
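Compound inhibition of the preformed complex between 50 nM HP1-beta and 50 nM biotinylated H3K9me3 peptide was read by AlphaScreen. Buffer was PBS pH 7.4 with 0.01% Tween-20. Incubations ran 30 min at room temperature, with 10 ug/mL donor/acceptor beads.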
L3MBTL1 inh-1 = inhibitors of human L3MBTL1; 230,000 tested, 0.66% active; Potency, µM (highest dose often 57.1 µM), for inactives: at the highest dose activity, negative = inhibition, usual class: inhibitors; AlphaScreen L3MBTL1–H3K9me1 peptide binding; AID 485360; further: potency means the concentration at half of the fitted maximal effect; on the % scale 0 is the no-effect control and ±100 the full control effect; nearly all actives have a fitted effect of over 60% in size
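AlphaScreen assay: L3MBTL1 (50 nM final) was preincubated 30 min at room temperature with biotinylated H3(1-15)K9me1 peptide (75 nM final), then 30 min with library compounds; streptavidin donor and nickel chelate acceptor beads (10 ug/mL final) added, 30 min dark.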
JMJD2E inh = JMJD2E (human) inhibition; B2RXH2; JMJD2E catalytic domain, FDH-coupled NADH fluorescence (FDH is formaldehyde dehydrogenase); Potency, µM (doses to about 57.1 µM), inactives show at the highest dose activity change, negative = inhibition, actives largely listed as inhibitors; 230,000 tested, 1.6% active; active means well fitted inhibition curve with a large enough effect, not every such curve was filed as active; inconclusive means small, poorly fitted or top-dose-only effect, or another doubt; inactive means no such curve, though single readings can be large or run the other way;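 further: potency means the concentration at half of the fitted maximal effect; 0% = wells with enzyme and -100% = buffer wells without enzyme; nearly all actives have a fitted effect of over 50% in size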
Target sequence (B2RXH2 1-337 limits assumed): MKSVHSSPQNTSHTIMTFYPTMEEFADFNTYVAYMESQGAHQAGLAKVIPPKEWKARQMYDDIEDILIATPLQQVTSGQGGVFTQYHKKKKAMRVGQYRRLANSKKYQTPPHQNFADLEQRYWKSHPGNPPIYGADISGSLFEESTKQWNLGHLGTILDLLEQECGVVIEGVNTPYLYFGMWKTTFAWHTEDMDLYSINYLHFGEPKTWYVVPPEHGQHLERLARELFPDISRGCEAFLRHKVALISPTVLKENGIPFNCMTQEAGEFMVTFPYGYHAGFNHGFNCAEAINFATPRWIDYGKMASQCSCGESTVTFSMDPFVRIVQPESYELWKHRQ
BAZ2B block = BAZ2B (human) inhibition. AlphaScreen BAZ2B-H3K14Ac peptide displacement. 360,000 tested, 4.4% active. Potency, µM (doses to about 114 µM), for the others: at the highest dose activity change, negative = inhibition, usual class: inhibitors. Q9UIF8; further: potency means the concentration at half of the fitted maximal effect; on the % scale 0 is the no-effect control and ±100 the full control effect; nearly all actives have a fitted effect of over 60% in size
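Inhibition is scored as reduced AlphaScreen emission. The BAZ2B/b-H3(5-23)K14Ac complex (50 nM each) in PBS pH 7.4, 0.01% Tween-20 meets compound (up to 110 uM) for 30 min at RT before bead addition.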
JMJD2A Tudor inh = inhibitors of human JMJD2A Tudor domain. 390,000 tested, 4.4% active. Potency, µM (series often up to 114 µM), for the others: at the highest dose activity change, negative = inhibition, usual class: inhibitors. AlphaScreen JMJD2A-Tudor / H3K4me3 peptide binding. O75164; further: potency means the concentration at half of the fitted maximal effect; on the % scale 0 is the no-effect control and ±100 the full control effect; nearly all actives have a fitted effect of over 50% in size
PI5P4K alpha inh = PI5P4K alpha (human) kinase inhibition | 330,000 tested, 1.2% active | PI5P4Kalpha enzyme, ADP-Glo luminescence, 60 min; active compounds read low | P48426 | AID 652105 | max response, %; active means max response of -50% or lower; inconclusive means between -30% and -50%; inactive means -30% or higher; further: value at the top dose of about 77 µM; on the % scale 0 is the no-effect control and ±100 the full control effect
Target sequence (P48426 whole entry, looked up): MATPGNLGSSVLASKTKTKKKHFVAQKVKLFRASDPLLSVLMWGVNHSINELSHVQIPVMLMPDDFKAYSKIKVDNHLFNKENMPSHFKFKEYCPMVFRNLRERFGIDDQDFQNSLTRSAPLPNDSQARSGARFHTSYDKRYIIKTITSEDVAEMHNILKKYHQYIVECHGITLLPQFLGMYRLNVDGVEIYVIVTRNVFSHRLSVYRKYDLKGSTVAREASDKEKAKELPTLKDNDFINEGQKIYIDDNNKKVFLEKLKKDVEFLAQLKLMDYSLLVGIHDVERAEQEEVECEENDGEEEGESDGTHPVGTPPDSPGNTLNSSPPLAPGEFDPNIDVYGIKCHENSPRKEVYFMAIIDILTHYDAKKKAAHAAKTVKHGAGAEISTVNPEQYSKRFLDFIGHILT
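Single end-point luminescence (ADP-Glo) quantified ADP from PI5P4Kalpha turnover; ATP 5 microM final, 1 h at RT, 0.1% CHAPS and 0.28 mM EGTA in HEPES pH 7.4.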
L3MBTL1 inh-2 = L3MBTL1 binding inhibition validated | shares compounds with L3MBTL1 inh-1 | L3MBTL1 methyl-lysine binding inhibition, biochemical qHTS | Potency, µM, hits mostly inhibitors | 500 tested, 91% active | AID 540279; further: potency means the concentration at half of the fitted maximal effect; nearly all actives have a fitted effect of over 70% in size
AlphaScreen ctr2 = interferes with AlphaScreen signal in L3MBTL1 counterscreen; shares compounds with L3MBTL1 inh-1; AlphaScreen counterscreen, signal inhibition; Potency, µM (titrated, usually from 57.1 µM), without a hit: at the top dose activity change, negative = inhibition, most hits filed as inhibitors; 500 tested, under 10 active; AID 602224; further: potency means the concentration at half of the fitted maximal effect; 0% is about no effect
ME-1 prolif = inhibitors of ME-1 leukemia cell proliferation, CBFb-RUNX1 project | AID 504370 | 140 tested, 20% active | shares compounds with BAZ2B block | ME-1 cell proliferation, ATP luminescence, 48 h | Potency, µM (doses to about 56.1 µM), inactives show at the top dose activity change, negative = inhibition, actives largely listed as inhibitors
G9a inh = inhibits human G9a histone lysine methyltransferase, hit confirmation; G9a H3K9 monomethylation, AlphaScreen, 2 h; 370 tested, 89% active; shares compounds with JMJD2A Tudor inh; Potency, µM, actives largely listed as inhibitors; AID 588344; further: potency means the concentration at half of the fitted maximal effect; nearly all actives have a fitted effect of over 65% in size
ADP-Glo interf = counter-screen for PI5P4K inhibitors: ADP-Glo detection interference, no enzyme. shares compounds with PI5P4K alpha inh. ADP-Glo detection counter-screen, luciferase luminescence, no enzyme. Potency, µM (titrated, usually from 76.9 µM), for inactives: top-dose activity change, negative = inhibition, usual class: inhibitors. 1,100 tested, under 10 active
The depositor's hits bear a star; ? = inconclusive; nt = not tested or not shown; [ ] = dose if it differs, or a comment. Unless noted, the call rests on the fitted dose curve; in most records, active means well fitted curve in the direction sought with a large enough effect; inconclusive means small, poorly fitted or top-dose-only effect, or another doubt; inactive means no such curve, though single readings can be large; an effect the other way counts as inactive or inconclusive.

SMILES | HP1b chromo inh | L3MBTL1 inh-1 | JMJD2E inh | BAZ2B block | JMJD2A Tudor inh | PI5P4K alpha inh | L3MBTL1 inh-2 | AlphaScreen ctr2 | others
COCCCN(C(=O)c1cc(-c2ccco2)nc2ccccc12)c1c(N)n(Cc2ccccc2)c(=O)[nH]c1=O | -12% | 32µM* | nt | ? | ? | -68* | 19* | 6% | ADP-Glo interf=-11%
CC(C)S(=O)(=O)C1=NSC2=NC(=O)/C(=C\c3ccc(-c4cccc(C(=O)O)c4)o3)C(=N)N21 | 10% | 13µM* | 0% | 79µM* | ? | -104* | 3.8* | -19%
Cc1ccc(C(C)C)cc1OCCCCN1CCCC1 | ? | 28µM* | 2% | 50µM* | 18µM* | 2 | 19* | 6%
COc1ccc(S(=O)(=O)N2CCN(C(=O)c3cc4c(s3)CCC4)CC2)cc1 | ? | 3.5µM* | nt | nt | 7.9µM* | -82* | 3.4* | -5% | ADP-Glo interf=5%
CC(=O)Nc1ccc(C(=O)/C=C/c2ccco2)cc1 | -26% | 32µM* | ? | 56µM* | ? | -27 | 9.5* | -10%
CC(Cc1c[nH]c2ccccc12)C(=O)O (centres undefined) | ? | 2µM* | ? | 45µM* | 25µM* | 1 | 3* | 2% | ME-1 prolif=-10%[25.6 µM]
O=C(c1ccc(=O)oc1)N1CCCc2ccccc21 | -49% | 18µM* | 14µM* | 45µM* | 50µM* | -57* | 1.5* | -3% | ADP-Glo interf=0%
Cc1ccc(-c2nn3c(C)nnc3s2)cc1NC(=O)c1ccc(-c2cccc(Cl)c2)o1 | 55% | 22µM* | -16% | -8% | ? | -53* | 7.5* | 2% | G9a inh=?
O=C(/C=C\c1cccs1)N1CCN(Cc2ccc3c(c2)OCO3)CC1 | 27% | nt | -4% | -23% | -7% | -4 | nt | nt
O=C(Nc1ccn(CCCN2CCC(N3CCOCC3)CC2)c(=O)n1)OCc1ccccc1 | nt | nt | nt | nt | nt | -10 | nt | nt
COc1ccccc1CNc1nc(NCc2ccccc2)nc2ccsc12 | nt | nt | nt | nt | nt | nt | nt | nt | ADP-Glo interf=-8%
Cn1c(=O)n(C)c2cc(N3CCCCC3)c(NC(=O)c3ccc(Cl)cc3)cc21 | 24% | nt | nt | ? | -12% | nt | nt | nt
C=CCC(Nc1ccc(OC)cc1)(C(=O)OCC)c1ccccc1 (centres undefined) | nt | nt | 0% | nt | nt | nt | nt | nt
CN(CC(=O)Nc1ccc(F)cc1)C(=O)c1cc(-c2ccco2)nc2ccccc12 | -14% | 18µM* | nt | 40µM* | ? | -66* | 12* | 9% | ADP-Glo interf=4%
O=C(Cc1ccc(S(=O)(=O)N2CCOCC2)s1)Nc1nc2c(s1)CCCC2 | ? | 11µM* | -28% | 18µM* | 56µM* | -66* | 6.7* | -22% | ADP-Glo interf=-3%
O=C(COc1ccccc1)N=C1SC2CS(=O)(=O)CC2N1CCc1ccccc1 (centres undefined) | 32% | nt | nt | -15%[57.1 µM] | -1% | -6 | nt | nt
CNC(=O)COC(=O)c1cc(-c2ccco2)nc2ccccc12 | 45µM* | 28µM* | ? | 50µM* | 20µM* | -87* | 3.4* | 2% | ADP-Glo interf=1%
CC(c1ccccn1)N(CCN(C)C)C(=S)Nc1cccc(F)c1 (centres undefined) | 14% | nt | ? | ? | -9% | nt | nt | nt | ME-1 prolif=-4%[25.6 µM]
O=c1c2c3c(sc2[nH]c(=S)n1Cc1ccco1)CCC3 | 2% | 25µM* | 0% | 45µM* | -16%[11.4 µM] | -59* | 11* | 28% | ADP-Glo interf=-8%
CCS(=O)(=O)N1CC(=O)N(c2cc(C)cc(C)c2)C(C)(C(=O)NC2CCCCC2)C1 (centres undefined) | 36% | nt | nt | 2% | -4% | nt | nt | nt
Cc1cccc(C)c1NC(=S)N(CCN(C)C)C(C)c1ccccn1 (centres undefined) | 9% | nt | ? | nt | -21% | 0 | nt | nt | ME-1 prolif=-11%[25.6 µM]
C=CCOc1ccc(C2C(C(=O)c3ccco3)=C(O)C(=O)N2CCCN(CC)CC)cc1 (centres undefined) | 28% | 0% | -9% | -21% | -12% | -3 | nt | nt
CCCC(=O)c1cc(O)c(O)cc1O | nt | nt | nt | nt | nt | nt | nt | nt | ME-1 prolif=-1%
O=C(c1ccccc1)c1ccc2nc(-c3ccco3)c(-c3ccco3)nc2c1 | 16µM* | 7.9µM* | ? | 14µM* | 13µM* | -100* | 7.5* | -27% | ADP-Glo interf=-3%
COc1ccccc1N1CCN(C(=O)c2ccc3nc(-c4ccco4)c(-c4ccco4)nc3c2)CC1 | -29% | 28µM* | ? | ? | ? | -16 | 19* | -2%
SMILES | HP1b chromo inh | L3MBTL1 inh-1 | JMJD2E inh | BAZ2B block | JMJD2A Tudor inh | PI5P4K alpha inh | L3MBTL1 inh-2 | AlphaScreen ctr2 | others
CC(C)[C@@H](CC(=O)N[C@@H]1CCCC[C@H]1C(=O)N[C@H](CC(=O)N[C@@H](CCC(=O)O)CC(=O)O)Cc1c[nH]c2ccccc12)NC(=O)C[C@H](Cc1ccccc1)NC(=O)[C@@H]1CNCC[C@H]1N | nt | nt | 6% | nt | nt | nt | nt | nt
C(=N\Nc1nc(-c2ccccc2)cs1)/c1cccnc1 | -9% | -14% | -7% | ? | ? | nt | nt | nt
O=C(O)c1cccc(-n2cccc2/C=C\[N+](=O)[O-])c1 | ? | 32µM* | 14µM* | ? | 22µM* | -23 | 21* | 14%
Nc1cc2c(cc1[N+](=O)[O-])OCO2 | -12% | 32µM* | -19% | 56µM* | ? | -60* | 8.4* | 10%
O=C(/C=C/c1ccco1)Nc1cc(Cl)ccc1C(=O)O | -6% | 28µM* | 1% | ? | ? | ? | 11* | 16%
COc1ccc(NC(=O)CN2CCN(CC(=O)Nc3ccc(OC)c(OC)c3)CC2)cc1 | 18% | nt | 11% | -1% | -8% | 2 | nt | nt
FC(F)(F)c1ccc(/C=N/N2CCN(Cc3ccccc3)CC2)cc1 | ? | -11% | 7% | ? | ? | -2 | nt | nt
Cc1nc(C)c(C(=O)Nc2ncc([N+](=O)[O-])s2)o1 | -22% | 40µM* | -3% | ? | ? | ? | 5.3* | 6%
COc1ccc(Br)cc1C(=O)Nc1cccc(NC(=O)c2ccco2)c1 | 3% | 3% | -7% | 5% | -23% | 8 | nt | nt | ADP-Glo interf=-8%
